# PubChem BioAssay AID1159580 (chemical genetic matrix, 2015)
# Among all 5,500 compounds or so, about 2,000 (36%) were called active. Inconclusive results (about 18%) are left out. The list shows a part of the results. Unmarked numbers belong to inactive results. No stated cut-off is given here; in the data, active means normalized growth mostly below about 0.91 (no sharp cut-off); inconclusive means no clear call, values can overlap the other calls; inactive means mostly above about 0.92.
# Test: chemical genetic growth profiling, strain panel (AID 1159580);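 further: tested at 20 µM; growth read once vehicle control cultures reached saturation at 30 °C; 1 = growth at the plate median or of vehicle wells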
# Conditions: growth OD
smiles,measurement,setting,value
NC(=NCCCCCCN=C(N)N=C(N)Nc1ccc(Cl)cc1)N=C(N)Nc1ccc(Cl)cc1,normalized growth,"S. cerevisiae deletion strains, locus YJR075W, strain HOC1, stronger effect = lower value",0.0644 (active)
same,normalized growth,"S. cerevisiae deletion strains, locus YKL009W, strain mrt4, stronger effect = lower value",0.478 (active)
same,normalized growth,"S. cerevisiae deletion strains, locus YKL068W, stronger effect = lower value",0.977
same,normalized growth,"S. cerevisiae deletion strains, locus YKL085W, strain MDH1 (second series), stronger effect = lower value",0.906 (active)
same,normalized growth,"S. cerevisiae deletion strains, locus YKL085W, strain MDH1, stronger effect = lower value",0.906 (active)
same,normalized growth,"S. cerevisiae deletion strains, locus YKL160W, strain elf1, stronger effect = lower value",0.0627 (active)
same,normalized growth,"S. cerevisiae deletion strains, locus YKL190W, strain CNB1, stronger effect = lower value",0.0461 (active)
same,normalized growth,"S. cerevisiae deletion strains, locus YKR001C, strain vps1, stronger effect = lower value",0.0656 (active)
same,normalized growth,"S. cerevisiae deletion strains, locus YKR026C, strain gcn3, stronger effect = lower value",0.0624 (active)
same,normalized growth,"S. cerevisiae deletion strains, locus YKR091W, strain srl3, stronger effect = lower value",0.0577 (active)
same,normalized growth,"S. cerevisiae deletion strains, locus YLL001W, strain dnm1, stronger effect = lower value",0.0629 (active)
same,normalized growth,"S. cerevisiae deletion strains, locus YLL026W, stronger effect = lower value",0.0551 (active)
same,normalized growth,"S. cerevisiae deletion strains, locus YLL041C, strain sdh2, stronger effect = lower value",0.0558 (active)
same,normalized growth,"S. cerevisiae deletion strains, locus YLR027C, strain aat2, stronger effect = lower value",0.0552 (active)
same,normalized growth,"S. cerevisiae deletion strains, locus YLR039C, strain RIC1, stronger effect = lower value",0.0768 (active)
same,normalized growth,"S. cerevisiae deletion strains, locus YLR058C, strain SHM2, stronger effect = lower value",0.0478 (active)
same,normalized growth,"S. cerevisiae deletion strains, locus YLR102C, strain apc9, stronger effect = lower value",0.0634 (active)
same,normalized growth,"S. cerevisiae deletion strains, locus YLR113W, strain HOG1, stronger effect = lower value",0.126 (active)
same,normalized growth,"S. cerevisiae deletion strains, locus YLR221C, strain rsa3, stronger effect = lower value",0.058 (active)
same,normalized growth,"S. cerevisiae deletion strains, locus YLR258W, strain gsy2, stronger effect = lower value",0.0585 (active)
same,normalized growth,"S. cerevisiae deletion strains, locus YLR262C, strain YPT6 (second series), stronger effect = lower value",0.0721 (active)
same,normalized growth,"S. cerevisiae deletion strains, locus YLR262C, strain YPT6, stronger effect = lower value",0.0923 (active)
same,normalized growth,"S. cerevisiae deletion strains, locus YLR268W, strain sec22, stronger effect = lower value",0.0678 (active)
same,normalized growth,"S. cerevisiae deletion strains, locus YLR320W, strain mms22, stronger effect = lower value",0.0755 (active)
same,normalized growth,"S. cerevisiae deletion strains, locus YLR330W, strain CHS5, stronger effect = lower value",0.0516 (active)
same,normalized growth,"S. cerevisiae deletion strains, locus YLR342W, strain FKS1 (second series), stronger effect = lower value",0.0692 (active)
same,normalized growth,"S. cerevisiae deletion strains, locus YLR342W, strain FKS1, stronger effect = lower value",0.063 (active)
same,normalized growth,"S. cerevisiae deletion strains, locus YLR357W, strain rsc2, stronger effect = lower value",0.116 (active)
same,normalized growth,"S. cerevisiae deletion strains, locus YLR370C, strain arc18, stronger effect = lower value",0.0607 (active)
same,normalized growth,"S. cerevisiae deletion strains, locus YLR371W, strain rom2, stronger effect = lower value",0.0627 (active)
same,normalized growth,"S. cerevisiae deletion strains, locus YLR384C, strain iki3, stronger effect = lower value",0.057 (active)
same,normalized growth,"S. cerevisiae deletion strains, locus YLR418C, strain cdc73, stronger effect = lower value",0.0991 (active)
same,normalized growth,"S. cerevisiae deletion strains, locus YML016C, strain PPZ1, stronger effect = lower value",0.0482 (active)
same,normalized growth,"S. cerevisiae deletion strains, locus YML032C, strain rad52, stronger effect = lower value",0.0699 (active)
same,normalized growth,"S. cerevisiae deletion strains, locus YML120C, strain ndi1, stronger effect = lower value",0.0569 (active)
same,normalized growth,"S. cerevisiae deletion strains, locus YML124C, strain tub3, stronger effect = lower value",0.0596 (active)
same,normalized growth,"S. cerevisiae deletion strains, locus YMR058W, strain fet3, stronger effect = lower value",0.0607 (active)
same,normalized growth,"S. cerevisiae deletion strains, locus YMR078C, strain ctf18, stronger effect = lower value",0.071 (active)
same,normalized growth,"S. cerevisiae deletion strains, locus YMR125W, strain sto1, stronger effect = lower value",0.0789 (active)
same,normalized growth,"S. cerevisiae deletion strains, locus YMR129W, stronger effect = lower value",0.0564 (active)
same,normalized growth,"S. cerevisiae deletion strains, locus YMR205C, strain PFK2, stronger effect = lower value",0.0855 (active)
same,normalized growth,"S. cerevisiae deletion strains, locus YMR223W, strain ubp8, stronger effect = lower value",0.0651 (active)
same,normalized growth,"S. cerevisiae deletion strains, locus YMR231W, strain pep5, stronger effect = lower value",0.064 (active)
same,normalized growth,"S. cerevisiae deletion strains, locus YMR263W, strain SAP30, stronger effect = lower value",0.0566 (active)
same,normalized growth,"S. cerevisiae deletion strains, locus YMR307W, strain GAS1, stronger effect = lower value",0.0969 (active)
same,normalized growth,"S. cerevisiae deletion strains, locus YNL067W, strain RPL9B, stronger effect = lower value",0.0509 (active)
same,normalized growth,"S. cerevisiae deletion strains, locus YNL071W, strain lat1, stronger effect = lower value",0.0604 (active)
same,normalized growth,"S. cerevisiae deletion strains, locus YNL128W, strain TEP1, stronger effect = lower value",0.0651 (active)
same,normalized growth,"S. cerevisiae deletion strains, locus YNL153C, strain GIM3, stronger effect = lower value",0.0505 (active)
same,normalized growth,"S. cerevisiae deletion strains, locus YNL183C, strain NPR1, stronger effect = lower value",0.139 (active)
same,normalized growth,"S. cerevisiae deletion strains, locus YNL209W, strain ssb2, stronger effect = lower value",0.057 (active)
same,normalized growth,"S. cerevisiae deletion strains, locus YNL233W, strain BNI4, stronger effect = lower value",0.0552 (active)
same,normalized growth,"S. cerevisiae deletion strains, locus YNL248C, strain rpa49, stronger effect = lower value",0.075 (active)
same,normalized growth,"S. cerevisiae deletion strains, locus YNL250W, strain rad50, stronger effect = lower value",0.909
same,normalized growth,"S. cerevisiae deletion strains, locus YNL271C, strain bni1, stronger effect = lower value",0.607 (active)
same,normalized growth,"S. cerevisiae deletion strains, locus YNL298W, strain CLA4, stronger effect = lower value",0.0653 (active)
same,normalized growth,"S. cerevisiae deletion strains, locus YNL307C, strain MCK1, stronger effect = lower value",0.0676 (active)
same,normalized growth,"S. cerevisiae deletion strains, locus YNL322C, strain KRE1 (second series), stronger effect = lower value",0.0655 (active)
same,normalized growth,"S. cerevisiae deletion strains, locus YNL322C, strain KRE1, stronger effect = lower value",0.0467 (active)
same,normalized growth,"S. cerevisiae deletion strains, locus YNR049C, strain mso1, stronger effect = lower value",0.0617 (active)
same,normalized growth,"S. cerevisiae deletion strains, locus YNR052C, strain pop2, stronger effect = lower value",0.0607 (active)
same,normalized growth,"S. cerevisiae deletion strains, locus YOL006C, strain TOP1, stronger effect = lower value",0.107 (active)
same,normalized growth,"S. cerevisiae deletion strains, locus YOL012C, strain htz1",0.183 (active)
same,normalized growth,"S. cerevisiae deletion strains, locus YOL147C, strain pex11, stronger effect = lower value",0.0595 (active)
same,normalized growth,"S. cerevisiae deletion strains, locus YOR001W, strain rrp6, stronger effect = lower value",0.0681 (active)
same,normalized growth,"S. cerevisiae deletion strains, locus YOR061W, strain CKA2, stronger effect = lower value",0.0471 (active)
same,normalized growth,"S. cerevisiae deletion strains, locus YOR069W, strain VPS5, stronger effect = lower value",0.0468 (active)
same,normalized growth,"S. cerevisiae deletion strains, locus YOR070C, strain gyp1, stronger effect = lower value",0.0572 (active)
same,normalized growth,"S. cerevisiae deletion strains, locus YOR080W, strain dia2, stronger effect = lower value",0.0623 (active)
same,normalized growth,"S. cerevisiae deletion strains, locus YOR083W, strain WHI5, stronger effect = lower value",0.0615 (active)
same,normalized growth,"S. cerevisiae deletion strains, locus YOR106W, strain vam3, stronger effect = lower value",0.0675 (active)
same,normalized growth,"S. cerevisiae deletion strains, locus YOR136W, strain idh2, stronger effect = lower value",0.0708 (active)
same,normalized growth,"S. cerevisiae deletion strains, locus YOR144C, strain elg1, stronger effect = lower value",0.0593 (active)
same,normalized growth,"S. cerevisiae deletion strains, locus YOR184W, strain ser1, stronger effect = lower value",0.0744 (active)
same,normalized growth,"S. cerevisiae deletion strains, locus YOR231W, strain MKK1, stronger effect = lower value",0.0973 (active)
same,normalized growth,"S. cerevisiae deletion strains, locus YOR265W, strain rbl2, stronger effect = lower value",0.0543 (active)
same,normalized growth,"S. cerevisiae deletion strains, locus YOR270C, strain vph1, stronger effect = lower value",0.107 (active)
same,normalized growth,"S. cerevisiae deletion strains, locus YOR290C, strain snf2, stronger effect = lower value",0.0655 (active)
same,normalized growth,"S. cerevisiae deletion strains, locus YOR316C, strain cot1, stronger effect = lower value",0.0609 (active)
same,normalized growth,"S. cerevisiae deletion strains, locus YPL051W, strain arl3, stronger effect = lower value",0.0612 (active)
same,normalized growth,"S. cerevisiae deletion strains, locus YPL055C, strain LGE1, stronger effect = lower value",0.0688 (active)
same,normalized growth,"S. cerevisiae deletion strains, locus YPL078C, strain atp4, stronger effect = lower value",0.0665 (active)
same,normalized growth,"S. cerevisiae deletion strains, locus YPL106C, strain sse1, stronger effect = lower value",0.0968 (active)
same,normalized growth,"S. cerevisiae deletion strains, locus YPL240C, strain hsp82, stronger effect = lower value",0.0556 (active)
same,normalized growth,"S. cerevisiae deletion strains, locus YPL241C, strain CIN2, stronger effect = lower value",0.0486 (active)
same,normalized growth,"S. cerevisiae deletion strains, locus YPL256C, strain CLN2, stronger effect = lower value",0.124 (active)
same,normalized growth,"S. cerevisiae deletion strains, locus YPR119W, strain clb2, stronger effect = lower value",0.0667 (active)
same,normalized growth,"S. cerevisiae deletion strains, locus YPR141C, strain kar3, stronger effect = lower value",1.01
same,normalized growth,"S. cerevisiae deletion strains, locus YPR163C, strain tif3, stronger effect = lower value",0.0696 (active)
same,normalized growth,"S. cerevisiae deletion strains, locus YPR167C, strain met16, stronger effect = lower value",0.0625 (active)
same,normalized growth,"S. cerevisiae deletion strains, strain wtn01, stronger effect = lower value",0.0592 (active)
same,normalized growth,"S. cerevisiae strains, strain wild type, stronger effect = lower value",0.0489 (active)
